The list is not random: actives were taken first. Their share in the collection is about 19%.
DT40 TDP1 CPT – qHTS for Inhibitors of human tyrosyl-DNA phosphodiesterase 1 (TDP1): qHTS in cells in presence of CPT | chicken DT40 Tdp1-/-;hTDP1 cells + 20 nM CPT, ATP luminescence, 48 h | Potency, µM (series often up to 46.2 µM), inactives show at the top dose activity change, negative = growth inhibition, hits mostly inhibitors | actives 12% (n = 420,000) | AID 686979, 2013; note: potency is the fitted concentration of half-maximal effect; nearly all actives have a fitted effect of over 55% in size
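Cell growth measured by CellTiter-Glo luminescence after a minimum 48 h, 37 C compound exposure with 20 nM CPT in Tdp1-knockout DT40 cells stably expressing hTDP1, seeded 400/well; qHTS titration format.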
HT1080 IDH1KD tx – qHTS for induction of synthetic lethality in tumor cells producing 2HG: qHTS for the HT-1080-IDH1KD cell line; actives 2% (n = 360,000); AID 686971, 2013; Potency, µM (highest dose often 46.1 µM), for the others: at the highest dose activity, negative = toxicity, hits mostly cytotoxic; HT-1080 IDH1 knockdown viability, ATP luminescence, 48 h;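 note: potency is the fitted concentration of half-maximal effect; 0% = DMSO wells and -100% = cell-free medium wells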
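Knockdown cells (IDH1KD HT-1080) received compounds 2 h after plating at 750 cells/well and were kept 48 h at 37 °C in 5% FBS RPMI. A CellTiter-Glo luminescence read gave % activity for curve fitting.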
IL1B secr inh – qHTS for Inhibitors of Inflammasome Signaling: IL-1-beta AlphaLISA Primary Screen; THP-1 LPS/ATP IL-1B secretion, AlphaLISA, 16 h; hits give low values; activity change, % at 57.5 µM; actives 4.7% (n = 360,000); AID 743279, 2014; in the data active = activity change below about -50%; inconclusive = mostly about -30% to -49%
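THP-1 cells pretreated 1 hr with compounds (up to 57.5 uM final), then stimulated with LPS (250 ng/mL final) plus ATP (1.25 mM final); secreted IL-1B measured by AlphaLISA after 16 hr, decreased signal indicating inhibition.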
HT1080-NT tox – qHTS for induction of synthetic lethality in tumor cells producing 2HG: qHTS for the HT-1080-NT fibrosarcoma cell line; HT-1080-NT fibrosarcoma viability, CellTiter-Glo ATP luminescence, 48 h; Potency, µM (titrated, usually from 46.1 µM), inactives show top-dose activity, negative = less viability, hits mostly cytotoxic; actives 1.6% (n = 360,000); AID 686970, 2013;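 note: NT is the 2HG producing partner of a matched IDH1 knockdown line; potency is the fitted concentration of half-maximal effect; 0% = DMSO-treated cells and -100% = media-only wells without cells; nearly all actives have a fitted effect of over 55% in size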
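HT-1080-NT fibrosarcoma cells (2HG-overproducing), 750 cells/well in RPMI with 5% FBS, dosed after 2 h and incubated 48 h at 37C. CellTiter-Glo luminescence normalized to DMSO and no-cell wells; concentration-response curves fitted and classed.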
DT40 TDP1 no CPT – qHTS for Inhibitors of human tyrosyl-DNA phosphodiesterase 1 (TDP1): qHTS in cells in absence of CPT; Potency, µM (series often up to 46.2 µM), inactives show top-dose activity change, negative = growth inhibition, hits mostly inhibitors; DT40 Tdp1-/- hTDP1 cells, no CPT, ATP luminescence, 48 h; actives 15% (n = 420,000); note: potency is the fitted concentration of half-maximal effect; nearly all actives have a fitted effect of over 55% in size
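Chicken DT40 Tdp1-/- cells complemented with human TDP1, screened without camptothecin (DMSO vehicle only), 400 cells/well. Compounds pin-transferred, cells incubated at 37 °C for at least 48 hr. Growth read as ATP-dependent luminescence (CellTiter-Glo, 30 min at RT).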
An asterisk follows results filed as active; ? = inconclusive; · = no result given; ! = not confirmed by another sample. Unless noted, calls come from the whole dose curve; as a rule, active = well fitted curve in the direction sought with a large enough effect; inconclusive = small, poorly fitted or top-dose-only effect, or another doubt; inactive = no such curve, though single readings can be large; an effect the other way counts as inactive or inconclusive. Unless noted, % is set by controls: 0 for no effect and ±100 for the full control effect.

SMILES	DT40 TDP1 CPT	HT1080 IDH1KD tx	IL1B secr inh	HT1080-NT tox	DT40 TDP1 no CPT
Cc1ccccc1NC(=O)C(=Cc1ccc(C(=O)O)cc1)C(=O)Nc1ccccc1C	9.2µM*	4.61µM*	-106.1*	6.51µM*	8.2µM*
COc1ccc(NC(=O)N2CCN(c3ccc([N+](=O)[O-])cc3)CC2)cc1OC	?	-1.5%	?	-15.1%	18.4µM*
NC(Cc1ccc(C(F)(F)F)cc1)c1csc(Nc2ccccn2)n1 (stereo unspecified)	?	?	-77.4*	20.6µM*	?
Cc1ccc2c(NCc3ccco3)nc(NC(C)C)nc2c1	?	18.4µM*	-111.4*	25.9µM*	?
CCSc1ncc(Cl)c(C(=O)Nc2sc3c(c2C(=O)NCc2cccnc2)CCCC3)n1	-27.6%	18.5%	-10.0	3.3%	?
O=C1c2cccnc2C(=O)N1Cc1ccccc1	-2.0%	1.6%	27.0	-2.2%	-0.8%
CCOc1ccc(S(=O)(=O)NCCC(=O)NC2CCC(C)CC2)cc1 (stereo unspecified)	?	1.0%	-5.2	22.9%	?
O=C(Nc1ncc(S(=O)(=O)c2ccc([N+](=O)[O-])cc2)s1)c1ccc2ccccc2c1	16.4µM*	-23.5%	7.3	-17.2%	?
COc1ccc(CC(=O)N2CCN(C(=O)Cc3ccc(OC)c(OC)c3)CC2)cc1OC	1.0%	3.2%	13.2	6.5%	-13.1%
COC(=O)[C@@H]1CCCN1Cc1ccc2c(c1)CN(Cc1ccc3c(c1)CCCN3C)CCO2	11.4%	·	·	·	-2.0%
CCOC(=O)C1(CCCc2ccccc2)CCN(C(=O)CCc2cnn(C)c2)CC1	?	-19.4%	0.0	-14.9%	?
N#C/C(=C(/O)CSc1ccccn1)c1nc2ccccc2s1	14.6µM*	0.4%	0.0	-8.8%	?
O=C(c1ccc(Cn2cc(Br)cn2)o1)N1N=C(C(F)F)CC1(O)C(F)F (stereo unspecified)	20µM*	0.3%	-3.1	13.0%	?
CCOC(=O)c1cc(C#N)c(SC(C(=O)N2CCCCC2)c2ccccc2)nc1C (stereo unspecified)	?	·	·	·	10µM*
O=C(c1ccncc1)N1CCC2(CC1)CN(c1ccccc1)C2	16.4µM*	·	·	·	?
CCOC(=O)c1c(CC(C)C)csc1NC(=O)CCl	13µM*	-9.3%	-24.2	-9.0%	10.3µM*
CC[C@H](C)C1OC(=O)[C@@H](C)[C@@H](CC)NC(=O)[C@H](C)N(C)C(=O)C(C)(C)C(=O)C(C)NC(=O)[C@H](Cc2ccc(OC)cc2)N(C)C(=O)[C@H](C(C)C)N(C)C(=O)CNC(=O)[C@H](CC(C)C)N(C)C(=O)CNC1=O (stereo partly specified)	0.146µM*	0.184µM*	-9.6	0.259µM*	0.184µM*
COc1cc2nc(N(C)CCCNC(=O)C3CCCO3)nc(N)c2cc1OC (stereo unspecified)	5.2%	·	·	·	-14.4%
Cc1cc(=O)oc2cc(OCC(=O)Nc3ccccc3C(N)=O)c(Cl)cc12	-17.2%	-2.1%	0.0	2.0%	-0.5%
Cc1cccc(-n2ncc3c(N4CCCCCC4)ncnc32)c1	?	·	·	·	20.6µM*
O=C1CN(C(=O)COC(=O)c2ccccc2Br)c2ccccc2N1	-17.8%	-2.0%	-7.1	-11.3%	-3.2%
CC(C)c1ccc(CNn2cnnc2)cc1	-3.7%	-1.4%	23.1	13.1%	?
COc1cc([C@@H]2[C@H]3CNCC=C3C(C#N)=C(N)C2(C#N)C#N)ccc1OC(C)C	9.2µM*	-2.4%	-18.9	-3.5%	?
COc1ccc(/C=C/c2nc(-c3ccccc3O)n(-c3ccccc3)n2)cc1	-27.8%	-7.5%	0.0	-0.8%	?
O=C(/C=C/c1ccc(S(=O)(=O)N2CCOCC2)cc1)NC(=S)Nc1ccc(Cl)cc1Cl	?	-12.9%	-90.2*	-21.1%	?
SMILES	DT40 TDP1 CPT	HT1080 IDH1KD tx	IL1B secr inh	HT1080-NT tox	DT40 TDP1 no CPT
CSc1ccc(CN2CCC(C)(Oc3cccc(C#N)c3)C2)cc1 (stereo unspecified)	?	-8.2%	-3.0	-25.4%	?
COc1cc2cc(CN(C(=O)Nc3ccccc3)C3CCCC3)c(=O)[nH]c2cc1OC	-14.3%	-7.0%	?	-0.2%	-23.2%
O=c1c(Cc2ccc(F)cc2)c(O)ccn1Cc1cccc(Cl)c1	?	-8.5%	0.0	-2.4%	16.4µM*
CCN(C(=O)COC(=O)c1cc([N+](=O)[O-])ccc1N1CCOCC1)C1CCS(=O)(=O)C1 (stereo unspecified)	-3.8%	-9.2%	1.6	-13.1%	-2.5%
COc1ccccc1-c1cnc(C(O)c2ccccc2)[nH]1 (stereo unspecified)	-25.9%	?	-3.5	-7.5%	?
O=C(Nc1cc(S(=O)(=O)N2CCCCC2)ccc1O)c1ccccc1NS(=O)(=O)c1ccc(F)cc1	-19.8%	?	-55.6*!	?	-25.6%
CCOc1ccc(CCNC(=O)c2c(C)oc3ncn(CC(C)C)c(=O)c23)cc1OCC	-27.6%	·	·	·	?
CCN1C(=O)[C@@H]2[C@@H](c3ccc(-c4ccc5c(c4)OCO5)cc3)N3CCCC[C@@]3(C(=O)OC)[C@@H]2C1=O	14.6µM*	2.6%	-2.6	0.0%	20.6µM*
O=C(NCCCN1CCN(c2ccccc2)CC1)c1ccc2nc(Cc3ccccc3)oc2c1	11.6µM*	·	·	·	8.2µM*
CCc1ccc2oc(-c3ccc(C)c(NC(=O)COc4ccc(Cl)cc4)c3)nc2c1	6.4%	·	·	·	3.3%
COC(=O)CCC(=O)NC(=S)Nc1ccc(S(=O)(=O)N2CCCC2)cc1	-1.1%	7.6%	41.2	16.3%	-14.8%
CCCCN1CC[C@H]2C=CC[C@@H](C(=O)Nc3ccc(OC)cc3)[C@H]2C1=O	1.0%	7.2%	-5.1	4.3%	?
O=C1[C@@H](Oc2ccccc2)[C@@H](c2cnc3ccccc3c2)N1c1ccccc1	20.6µM*	20.6µM*	-4.9	?	14.6µM*
O=C(NCc1ccc(OC(F)(F)F)cc1)c1cccc2c1C(=O)c1ccc(N3CCC(Cc4ccccc4)CC3)cc1S2(=O)=O	8.2µM*	7.8%	-1.7	2.1%	5.17µM*
Cn1c(=O)c2c(nc(Br)n2CC(=O)c2cccs2)n(C)c1=O	?	-7.4%	1.6	-2.3%	-19.8%

Compound activity: PubChem, National Center for Advancing Translational Sciences (NCATS)
